JMJD2A Tudor inh = qHTS Assay for Inhibitors of JMJD2A-Tudor Domain | AID 504339, 2011 | hit rate 4.4% among 390,000 | AlphaScreen JMJD2A-Tudor / H3K4me3 peptide binding | Potency, µM (series often up to 114 µM), inactives show at the top dose activity change, negative = inhibition, usual class: inhibitors; further: on the % scale 0 is the no-effect control and ±100 the full control effect; nearly all actives have a fitted effect of over 50% in size
L3MBTL1 inh = qHTS Assay for the Inhibitors of L3MBTL1. AID 485360, 2010. Potency, µM (highest dose often 57.1 µM), for inactives: at the highest dose activity, negative = inhibition, actives largely listed as inhibitors. Lethal(3)malignant brain tumor-like protein 1 (Homo sapiens), Q9Y468. hit rate 0.66% among 230,000. AlphaScreen L3MBTL1–H3K9me1 peptide binding; further: on the % scale 0 is the no-effect control and ±100 the full control effect; nearly all actives have a fitted effect of over 60% in size
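L3MBTL1 50 nM + b-AHA-H3(1-15)K9me1 75 nM, 30 min RT; compound added, 30 min RT; streptavidin donor/Ni-chelate acceptor beads 10 ug/mL each final, 30 min RT dark; AlphaScreen read.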
G9a inh = qHTS Assay for Inhibitors of Histone Lysine Methyltransferase G9a; Histone-lysine N-methyltransferase EHMT2 (Homo sapiens), Q96KQ7; G9a H3K9 monomethylation, AlphaScreen, 2 h; Potency, µM (highest dose often 102 µM), for inactives: at the highest dose activity, negative = inhibition, usual class: inhibitors; hit rate 8.8% among 350,000; AID 504332, 2011; further: on the % scale 0 is the no-effect control and ±100 the full control effect; nearly all actives have a fitted effect of over 75% in size
Target sequence (Q96KQ7 913-1193 limits assumed): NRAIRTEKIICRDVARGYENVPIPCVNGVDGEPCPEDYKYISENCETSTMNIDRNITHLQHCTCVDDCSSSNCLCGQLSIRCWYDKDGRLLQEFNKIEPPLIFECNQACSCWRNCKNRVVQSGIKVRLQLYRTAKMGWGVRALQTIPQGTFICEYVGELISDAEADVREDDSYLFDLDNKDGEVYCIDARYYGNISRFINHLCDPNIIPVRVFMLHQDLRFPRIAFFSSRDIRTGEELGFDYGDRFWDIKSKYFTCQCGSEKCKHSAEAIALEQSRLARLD
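Signal arises when biotinylated H3K9 peptide, once monomethylated, bridges streptavidin donor and antibody-captured acceptor beads. Enzyme at 20 nM was preincubated 15 min with test compounds; peptide 500 nM and SAM 20 uM then reacted for 2 h.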
HP1b chromo inh = HTS for Inhibitors of HP1-beta Chromodomain Interactions with Methylated Histone Tails. Chromobox protein homolog 1 (Homo sapiens), P83916. AlphaScreen HP1-beta / biotin-H3K9me3 peptide binding. Potency, µM (highest dose often 114 µM), without a hit: top-dose activity change, negative = inhibition, hits mostly inhibitors. hit rate 0.56% among 390,000; further: nearly all actives have a fitted effect of over 70% in size
Target sequence (P83916 whole entry, looked up): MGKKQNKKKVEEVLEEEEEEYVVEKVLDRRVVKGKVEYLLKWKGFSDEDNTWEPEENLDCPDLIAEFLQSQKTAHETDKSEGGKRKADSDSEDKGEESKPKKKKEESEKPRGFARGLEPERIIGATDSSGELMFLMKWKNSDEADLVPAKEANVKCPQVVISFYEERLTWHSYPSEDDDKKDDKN
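Compound inhibition of the preformed complex between 50 nM HP1-beta and 50 nM biotinylated H3K9me3 peptide was read by AlphaScreen. Buffer was PBS pH 7.4 with 0.01% Tween-20. Incubations ran 30 min at room temperature, with 10 ug/mL donor/acceptor beads.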
BAZ2B inh = qHTS Assay for Inhibitors of BAZ2B | Bromodomain adjacent to zinc finger domain protein 2B (Homo sapiens), Q9UIF8 | AID 504333, 2011 | Potency, µM (top dose mostly 114 µM), for inactives: top-dose activity change, negative = inhibition, most hits filed as inhibitors | AlphaScreen BAZ2B-H3K14Ac peptide displacement | hit rate 4.4% among 360,000; further: on the % scale 0 is the no-effect control and ±100 the full control effect; nearly all actives have a fitted effect of over 60% in size
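AlphaScreen displacement of biotin-H3(5-23)K14Ac peptide (50 nM final) from BAZ2B (50 nM final) in PBS pH 7.4, 0.01% Tween-20; complex preformed 30 min RT, then compounds (top 110 uM) 30 min RT, beads 20 min dark.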
Sfp inh = qHTS Assay for Inhibitors of Bacillus subtilis Sfp phosphopantetheinyl transferase (PPTase) | 4'-phosphopantetheinyl transferase ffp (Bacillus subtilis), Q9F4F7 | Biochemical Sfp PPTase activity, qHTS | Potency, µM, for inactives: largest response in the series, negative = inhibition, hits mostly inhibitors | hit rate 3.5% among 310,000;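 further: the enzyme is Sfp with the accession as filed and its product quenches rhodamine fluorescence; 0% = enzyme reaction without inhibitor and -100% = no enzyme wells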
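After 15 min at room temperature with compound, 15 nM Sfp received 5 uM rhodamine-CoA plus 12.5 uM BHQ-2-ybbR (50 mM Hepes pH 7.6, 10 mM MgCl2). Rate came from the fluorescence difference over 30 min, ex 525/em 598 nm.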
Numbers without * were called inactive; ? = inconclusive; . = no result shown; [ ] = dose if it differs, or a comment. In the library only some 12% were active in any assay of this set; here they are far more common. The call rests on the fitted dose curve; in most records, active means well fitted curve in the direction sought with a large enough effect; inconclusive means small, poorly fitted or top-dose-only effect, or another doubt; inactive means no such curve, though single readings can be large; an effect the other way counts as inactive or inconclusive. Potency means the concentration at half of the fitted maximal effect.

SMILES	JMJD2A Tudor inh	L3MBTL1 inh	G9a inh	HP1b chromo inh	BAZ2B inh	Sfp inh
O=C1C=CC2=C3c4cc(O)c(O)cc4C[C@@]3(O)COC2=C1	.	.	.	.	.	31.6µM*
O=C(CC12CC3CC(CC(C3)C1)C2)NC1CC1	11.6%	.	.	35.7%	.	.
CCOc1cc(N2CCOCC2)c(OCC)cc1NC(C)C(=O)N1CCN(CC)CC1 (stereo not given)	0.355µM*	17.8µM*	3.98µM*	?	10µM*	35.5µM*
Cc1cccc(N2CCN(C(=O)c3ccc4nc(N5CCCCC5)sc4c3)CC2)c1C	-31.3%	.	-9.6%	-22.2%	-6.0%	-9.7%
Cc1cnc(NC(=O)c2cccc(S(=O)(=O)N3CCOCC3)c2)s1	-3.4%	-0.1%	7.08µM*	42.2%	-5.0%	.
CCCCc1nc(N2CCOCC2)c(C#N)c2c1COC(C)(C)C2	21.0%	4.4%[11.4 µM]	-1.8%[12.7 µM]	50.6%	15.4%	3.5%
CCO[C@H]1OC(C(=O)N2CCOCC2)=C[C@@H](C)[C@@H]1CCCO	-2.2%	0.3%	13.7%[12.7 µM]	29.8%	-6.5%	7.1%
O=C(Cn1ncc2c1-c1ccccc1OC2)N1CCN(Cc2ccc3c(c2)OCO3)CC1	-24.5%	.	15.8µM*	12.2%	-2.2%	3.3%
Cc1ccc(N2CC(C(=O)OCC(=O)Nc3cc(C)on3)CC2=O)c(C)c1 (stereo not given)	-3.8%	.	16.7%	25.5%	-15.7%	15.9%
O=C(c1cc(-c2cccc(O)c2)on1)N1CCN(C(c2ccccc2)c2ccccc2)CC1	?	-11.4%	44.7µM*	9.0%	-7.5%	18.5%
C#CCOCCOCCOCCNc1nc(N2CCN(C(=O)[C@H](C(C)C)n3cc(CCO)nn3)CC2)nc(N2CCN(C(=O)[C@H]([C@@H](C)CC)n3cc(CCCCN)nn3)CC2)n1	-26.8%	2.8%	50.1µM*	28.5%	-34.1%	-6.7%
N#Cc1nc(Nc2cccc(F)c2)nc(NC2CCCC2)n1	0.7%	.	.	.	.	.
CCOc1ccc(NC(=O)Cn2cc(C(=O)c3ccc(CC)cc3)c(=O)c3cc(C)ccc32)cc1	-12.9%	.	?	25.3%	?	.
CC1(C(=O)O)COC(c2ccc([N+](=O)[O-])cc2)OC1 (stereo not given)	-1.3%	.	7.8%	18.8%	-5.2%	11.3%
COC(=O)c1ccc(C(=O)O)nc1	12.6µM*	?	.	?	17.8µM*	79.4µM*
CCCCn1c(N)c(N(Cc2ccccc2OC)C(=O)CN2C(=O)NC(C)(c3ccccc3)C2=O)c(=O)[nH]c1=O (stereo not given)	-17.1%	14.4%	5.62µM*	7.4%	0.3%	.
Cc1nc(N2CCCCC2)sc1C(=O)c1ccc(SCCO)c([N+](=O)[O-])c1	12.6µM*	.	39.8µM*	?	39.8µM*	-25.9%
CC(NC(=O)c1cccnc1Sc1ccccc1)c1ccc(S(N)(=O)=O)cc1 (stereo not given)	-17.9%	.	6.6%	8.4%	-8.1%	11.4%
CNC(=O)CSc1nc2ccccc2c(=O)n1-c1cc(OC)ccc1OC	1.4%	.	23.4%[59 µM]	38.2%	-5.0%	5.2%
Oc1cccc(/C=N/N(Cc2ccccc2)c2ccccc2)c1	?	-6.4%	-19.8%	-14.2%	?	19.1%
C/C(=N\Nc1ccccc1)c1cccc(N)c1	?	-4.9%	8.91µM*	?	?	-9.7%
CCOc1ccccc1NC1c2ccccc2C(=O)N1c1cccnc1 (stereo not given)	-16.0%	.	79.4µM*	6.8%	7.2%	-1.8%
COc1ccc(NCCNc2ccc(OC)cc2)cc1	?	-25.5%	8.6%[0.0925 µM]	-18.2%	50.1µM*	-3.3%
